Test results published in the supplement of paper PMC10849652.
The full data set covers some 8,800 targets. This sample favours those with a hit. About 0.5% of all pairs of compound and target were hits.

Key:
Assay in all cases: log2 fold change, soluble protein after heating vs DMSO (PISA); higher = thermal stabilisation; K562 lysate, 10 uM; active = over 0.2 and 3.5 SD of the protein, either way, in both replicates (recomputed)
alvocidib = compound: CN1CC[C@H](c2c(O)cc(O)c3c(=O)cc(-c4ccccc4Cl)oc23)[C@H](O)C1 [alvocidib]
In short: (§1)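 Values give the log-two fold change in thermal stability against solvent controls, from duplicates. Crude K562 extract at 1 mg/mL protein, made by dounce homogenisation in PBS pH 7.4 with 1 mM MgCl2, was treated with 10 μM compound for 30 min. After 3 min heating across 48°C-58°C, aliquots were pooled, adjusted to 0.5% NP-40 at 4°C and centrifuged at 21,000xg for 90 min. The supernatant was measured by TMTpro 16plex LC-MS/MS with channel sums equalised.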

Tubastatin A = compound: CN1CCc2c(c3ccccc3n2Cc2ccc(C(=O)NO)cc2)C1 [Tubastatin A]
In short: as §1

[1] = compound: CNC(=O)C1=CC=CC=C1NC2=NC(=NC=C2Cl)NC3=C(C=C(C=C3)N4CCOCC4)OC
In short: as §1

defactinib = compound: CNC(=O)c1ccc(Nc2ncc(C(F)(F)F)c(NCc3nccnc3N(C)S(C)(=O)=O)n2)cc1 [defactinib]
In short: as §1

[2] = compound: CNc1nc(-c2ccc3c(N)n[nH]c3c2)cc(N2C[C@@H](C(=O)NC3CCCCC3)CC[C@H]2C)n1
In short: as §1

encorafenib = compound: COC(=O)N[C@@H](C)CNc1nccc(-c2cn(C(C)C)nc2-c2cc(Cl)cc(NS(C)(=O)=O)c2F)n1 [encorafenib]
In short: as §1

[3] = compound: COC(=O)[C@H](CCSC)NC(=O)C1=C(C=C(C=C1)NC[C@H](CS)N)C2=CC=CC=C2
In short: as §1

alisertib = compound: COc1cc(Nc2ncc3c(n2)-c2ccc(Cl)cc2C(c2c(F)cccc2OC)=NC3)ccc1C(=O)O [alisertib]
In short: as §1

[4] = compound: COc1cc2nc(-c3cc(F)ccc3O)nc(N[C@@H]3CNC[C@H]3C(C)(C)O)c2cc1OC
In short: as §1

gefitinib = compound: COc1cc2ncnc(Nc3ccc(F)c(Cl)c3)c2cc1OCCCN1CCOCC1 [gefitinib]
In short: as §1

lapatinib = compound: CS(=O)(=O)CCNCc1ccc(-c2ccc3ncnc(Nc4ccc(OCc5cccc(F)c5)c(Cl)c4)c3c2)o1 [lapatinib]
In short: as §1

pictilisib = compound: CS(=O)(=O)N1CCN(Cc2cc3nc(-c4cccc5[nH]ncc45)nc(N4CCOCC4)c3s2)CC1 [pictilisib]
In short: as §1

crizotinib = compound: C[C@@H](Oc1cc(-c2cnn(C3CCNCC3)c2)cnc1N)c1c(Cl)ccc(F)c1Cl [crizotinib]
In short: as §1

[5] = compound: C[C@H](C1=CC=C(C=C1)C(=O)NC2=C3C=CNC3=NC=C2)N
In short: as §1

duvelisib = compound: C[C@H](Nc1ncnc2nc[nH]c12)c1cc2cccc(Cl)c2c(=O)n1-c1ccccc1 [duvelisib]
In short: as §1

gandotinib = compound: Cc1cc(Nc2cc(CN3CCOCC3)c3nc(C)c(Cc4ccc(Cl)cc4F)n3n2)n[nH]1 [gandotinib]
In short: as §1

tozasertib = compound: Cc1cc(Nc2cc(N3CCN(C)CC3)nc(Sc3ccc(NC(=O)C4CC4)cc3)n2)n[nH]1 [tozasertib]
In short: as §1

doramapimod = compound: Cc1ccc(-n2nc(C(C)(C)C)cc2NC(=O)Nc2ccc(OCCN3CCOCC3)c3ccccc23)cc1 [doramapimod]
In short: as §1

bafetinib = compound: Cc1ccc(NC(=O)c2ccc(CN3CC[C@H](N(C)C)C3)c(C(F)(F)F)c2)cc1Nc1nccc(-c2cncnc2)n1 [bafetinib]
In short: as §1

[6] = compound: Cc1cccc(CC(=O)N2CCc3c2ccc(-c2cn(C)c4ncnc(N)c24)c3F)n1
In short: as §1

Measured: log2 fold change

CIAO2A (UniProt Q9H5X1)
active: [6] -0.276
inactive: alvocidib 0.034 | Tubastatin A 0.04 | [1] 0 | defactinib -0.002 | [2] 0.109 | encorafenib 0.026 | [3] -0.052 | alisertib 0.089 | [4] 0.009 | gefitinib 0.088 | lapatinib 0.007 | pictilisib -0.058 | crizotinib -0.014 | [5] 0.181 | duvelisib -0.01 | gandotinib 0 | tozasertib 0.042 | doramapimod 0.11 | bafetinib -0.015

DDX54 isoform 2 (UniProt Q8TDD1)
inactive: alvocidib -0.037 | Tubastatin A -0.047 | [1] 0.017 | defactinib -0.05 | [2] -0.03 | encorafenib 0.084 | [3] 0.025 | alisertib 0.023 | [4] 0.006 | gefitinib -0.089 | lapatinib -0.03 | pictilisib 0.075 | crizotinib -0.057 | [5] -0.025 | duvelisib 0.025 | gandotinib 0.01 | tozasertib 0.035 | doramapimod 0.019 | bafetinib 0.11 | [6] 0.101

DGCR8 (UniProt Q8WYQ5)
inactive: alvocidib 0.009 | Tubastatin A -0.115 | [1] -0.009 | defactinib -0.046 | [2] 0.042 | encorafenib 0.018 | [3] 0.081 | alisertib 0.022 | [4] 0.027 | gefitinib -0.034 | lapatinib -0.023 | pictilisib -0.048 | crizotinib 0.039 | [5] -0.056 | duvelisib -0.014 | gandotinib -0.032 | tozasertib -0.012 | doramapimod 0.04 | bafetinib -0.009 | [6] 0.044

CUEDC2 (UniProt Q9H467)
Sequence of UniProt Q9H467 (Q9H467 whole entry, looked up): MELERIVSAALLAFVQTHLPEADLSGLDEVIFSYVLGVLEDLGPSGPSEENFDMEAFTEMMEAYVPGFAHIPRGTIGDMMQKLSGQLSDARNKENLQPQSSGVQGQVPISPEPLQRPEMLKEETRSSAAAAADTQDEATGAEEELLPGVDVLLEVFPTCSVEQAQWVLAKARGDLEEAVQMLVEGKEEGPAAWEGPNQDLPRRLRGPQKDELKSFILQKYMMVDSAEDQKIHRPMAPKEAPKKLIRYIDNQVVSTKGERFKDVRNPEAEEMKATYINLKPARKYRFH
inactive: alvocidib 0.054 | Tubastatin A 0.036 | [1] 0.03 | defactinib 0.055 | [2] 0.078 | encorafenib 0.006 | [3] -0.026 | alisertib -0.019 | [4] -0.009 | gefitinib 0.019 | lapatinib 0.018 | pictilisib -0.119 | crizotinib 0.001 | duvelisib -0.009 | gandotinib -0.026 | tozasertib -0.055 | doramapimod 0.022 | bafetinib -0.073 | [6] -0.082
active: [5] 0.528

DNAJC3 (UniProt Q13217)
Sequence of UniProt Q13217 (Q13217 whole entry, looked up): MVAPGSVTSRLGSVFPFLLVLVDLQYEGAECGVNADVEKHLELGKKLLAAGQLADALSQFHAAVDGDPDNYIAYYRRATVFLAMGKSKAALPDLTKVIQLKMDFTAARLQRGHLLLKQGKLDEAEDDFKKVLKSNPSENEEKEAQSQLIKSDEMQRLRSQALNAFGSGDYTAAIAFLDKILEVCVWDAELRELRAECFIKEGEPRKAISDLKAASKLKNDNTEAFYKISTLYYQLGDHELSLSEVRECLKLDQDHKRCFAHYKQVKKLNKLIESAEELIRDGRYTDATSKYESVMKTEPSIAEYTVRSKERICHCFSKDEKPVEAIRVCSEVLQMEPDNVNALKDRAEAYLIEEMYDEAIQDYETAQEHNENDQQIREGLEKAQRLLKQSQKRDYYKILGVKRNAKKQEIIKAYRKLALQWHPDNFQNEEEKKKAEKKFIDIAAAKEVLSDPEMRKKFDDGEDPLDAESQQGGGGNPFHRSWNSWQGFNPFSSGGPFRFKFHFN
inactive: alvocidib 0.004 | Tubastatin A 0.073 | [1] 0.005 | defactinib 0.021 | [2] -0.029 | encorafenib 0.044 | [3] 0.011 | alisertib 0 | [4] 0.005 | gefitinib 0.026 | lapatinib 0.01 | pictilisib -0.015 | crizotinib 0.047 | [5] 0.001 | duvelisib 0.046 | gandotinib 0.012 | tozasertib 0.014 | doramapimod -0.064 | bafetinib -0.002 | [6] -0.014

DHRS1 (UniProt Q96LJ7)
Sequence of UniProt Q96LJ7 (Q96LJ7 whole entry, looked up): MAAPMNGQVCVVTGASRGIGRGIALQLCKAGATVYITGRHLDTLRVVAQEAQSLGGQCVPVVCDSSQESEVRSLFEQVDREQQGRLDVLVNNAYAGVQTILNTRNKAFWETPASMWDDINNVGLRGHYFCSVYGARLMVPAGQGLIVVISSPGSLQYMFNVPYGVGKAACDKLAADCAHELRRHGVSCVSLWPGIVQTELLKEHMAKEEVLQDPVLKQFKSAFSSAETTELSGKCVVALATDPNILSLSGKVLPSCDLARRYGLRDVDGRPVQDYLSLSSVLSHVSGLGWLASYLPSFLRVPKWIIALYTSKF
active: duvelisib 0.406
inactive: alvocidib -0.057 | Tubastatin A 0.02 | [1] 0.188 | defactinib -0.238 | [2] -0.012 | encorafenib 0.164 | [3] -0.102 | alisertib 0.059 | [4] 0.028 | gefitinib -0.075 | lapatinib -0.138 | pictilisib -0.089 | crizotinib -0.014 | [5] -0.037 | gandotinib 0.099 | tozasertib -0.281 | doramapimod -0.015 | bafetinib 0.056 | [6] 0.092

COG7 (UniProt P83436)
Sequence of UniProt P83436 (P83436 whole entry, looked up): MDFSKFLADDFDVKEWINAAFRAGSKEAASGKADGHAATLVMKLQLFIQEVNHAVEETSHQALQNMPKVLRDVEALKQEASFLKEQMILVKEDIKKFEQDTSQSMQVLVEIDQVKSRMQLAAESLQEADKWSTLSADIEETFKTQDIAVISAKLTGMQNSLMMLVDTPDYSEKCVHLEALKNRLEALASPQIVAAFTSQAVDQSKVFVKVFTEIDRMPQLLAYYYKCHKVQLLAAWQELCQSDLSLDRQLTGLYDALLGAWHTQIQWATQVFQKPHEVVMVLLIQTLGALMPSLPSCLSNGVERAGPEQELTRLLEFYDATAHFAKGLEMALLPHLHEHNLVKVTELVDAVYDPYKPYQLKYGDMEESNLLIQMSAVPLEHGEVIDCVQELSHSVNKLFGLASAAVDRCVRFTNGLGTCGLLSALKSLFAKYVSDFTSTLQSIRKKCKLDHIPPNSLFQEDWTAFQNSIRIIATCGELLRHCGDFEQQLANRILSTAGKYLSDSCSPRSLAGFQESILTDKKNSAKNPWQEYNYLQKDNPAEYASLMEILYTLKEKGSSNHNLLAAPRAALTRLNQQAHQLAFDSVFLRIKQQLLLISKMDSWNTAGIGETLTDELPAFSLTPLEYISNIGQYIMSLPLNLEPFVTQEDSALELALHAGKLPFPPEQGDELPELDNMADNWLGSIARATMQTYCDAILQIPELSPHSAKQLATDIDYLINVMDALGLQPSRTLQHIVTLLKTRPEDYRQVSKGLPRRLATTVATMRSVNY
inactive: alvocidib 0.019 | Tubastatin A -0.114 | [1] -0.02 | defactinib 0.056 | [2] -0.047 | encorafenib 0.028 | [3] 0.035 | alisertib 0.014 | [4] 0.012 | gefitinib 0.004 | lapatinib -0.014 | pictilisib -0.008 | crizotinib -0.025 | [5] -0.068 | duvelisib -0.01 | gandotinib -0.059 | tozasertib -0.028 | doramapimod 0.028 | bafetinib -0.044 | [6] 0.058

CXorf38 (UniProt Q8TB03)
Sequence of UniProt Q8TB03 (Q8TB03 whole entry, looked up): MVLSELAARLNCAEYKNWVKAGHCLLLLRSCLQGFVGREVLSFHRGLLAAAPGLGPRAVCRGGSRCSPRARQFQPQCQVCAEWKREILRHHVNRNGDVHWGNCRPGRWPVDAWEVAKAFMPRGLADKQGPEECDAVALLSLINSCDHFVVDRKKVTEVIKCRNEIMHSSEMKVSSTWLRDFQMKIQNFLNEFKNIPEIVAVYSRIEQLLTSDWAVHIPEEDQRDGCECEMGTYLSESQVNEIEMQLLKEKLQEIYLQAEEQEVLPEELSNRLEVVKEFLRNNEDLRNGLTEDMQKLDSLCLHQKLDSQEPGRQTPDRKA
inactive: alvocidib 0 | Tubastatin A 0.039 | [1] 0.04 | defactinib -0.012 | [2] -0.016 | encorafenib 0.02 | [3] -0.012 | alisertib -0.021 | [4] -0.058 | gefitinib -0.056 | lapatinib -0.05 | pictilisib -0.017 | crizotinib -0.019 | [5] -0.039 | duvelisib 0.013 | gandotinib 0.037 | tozasertib 0.037 | doramapimod 0.013 | bafetinib -0.018 | [6] -0.033

CTPS2 (UniProt Q9NRF8)
Sequence of UniProt Q9NRF8 (Q9NRF8 whole entry, looked up): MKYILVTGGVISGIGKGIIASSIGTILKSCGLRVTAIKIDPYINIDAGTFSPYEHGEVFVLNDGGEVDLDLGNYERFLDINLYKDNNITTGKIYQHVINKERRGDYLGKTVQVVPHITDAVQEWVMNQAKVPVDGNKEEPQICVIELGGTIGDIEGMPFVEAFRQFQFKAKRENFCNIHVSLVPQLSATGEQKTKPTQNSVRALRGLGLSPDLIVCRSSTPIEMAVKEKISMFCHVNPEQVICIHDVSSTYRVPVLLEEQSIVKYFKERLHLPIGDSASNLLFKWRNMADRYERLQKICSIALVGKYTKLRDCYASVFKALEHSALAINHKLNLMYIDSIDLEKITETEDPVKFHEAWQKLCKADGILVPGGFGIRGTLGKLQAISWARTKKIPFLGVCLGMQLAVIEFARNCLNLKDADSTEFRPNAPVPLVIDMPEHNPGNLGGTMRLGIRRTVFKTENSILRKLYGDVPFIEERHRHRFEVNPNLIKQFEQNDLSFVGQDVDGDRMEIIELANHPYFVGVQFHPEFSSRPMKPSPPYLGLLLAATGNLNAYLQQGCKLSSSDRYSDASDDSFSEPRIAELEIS
inactive: alvocidib -0.01 | Tubastatin A 0.015 | [1] -0.009 | defactinib 0.01 | [2] -0.006 | encorafenib 0.01 | [3] -0.043 | alisertib -0.017 | [4] 0.011 | gefitinib 0.011 | lapatinib -0.025 | pictilisib -0.018 | crizotinib -0.004 | [5] -0.032 | duvelisib 0.016 | gandotinib -0.002 | tozasertib 0.009 | doramapimod 0.021 | bafetinib 0.077 | [6] 0.003

DLG3 isoform 2 (UniProt Q92796)
inactive: alvocidib -0.136 | Tubastatin A 0 | [1] -0.026 | defactinib 0.053 | [2] -0.01 | encorafenib -0.089 | [3] -0.082 | alisertib 0.069 | [4] -0.055 | gefitinib -0.131 | lapatinib 0.008 | pictilisib 0.073 | crizotinib -0.01 | [5] -0.047 | duvelisib 0.125 | gandotinib 0 | tozasertib 0.097 | doramapimod 0.043 | bafetinib 0.055 | [6] 0.065

DOCK8 (UniProt Q8NF50)
Sequence of UniProt Q8NF50 (Q8NF50 whole entry, looked up): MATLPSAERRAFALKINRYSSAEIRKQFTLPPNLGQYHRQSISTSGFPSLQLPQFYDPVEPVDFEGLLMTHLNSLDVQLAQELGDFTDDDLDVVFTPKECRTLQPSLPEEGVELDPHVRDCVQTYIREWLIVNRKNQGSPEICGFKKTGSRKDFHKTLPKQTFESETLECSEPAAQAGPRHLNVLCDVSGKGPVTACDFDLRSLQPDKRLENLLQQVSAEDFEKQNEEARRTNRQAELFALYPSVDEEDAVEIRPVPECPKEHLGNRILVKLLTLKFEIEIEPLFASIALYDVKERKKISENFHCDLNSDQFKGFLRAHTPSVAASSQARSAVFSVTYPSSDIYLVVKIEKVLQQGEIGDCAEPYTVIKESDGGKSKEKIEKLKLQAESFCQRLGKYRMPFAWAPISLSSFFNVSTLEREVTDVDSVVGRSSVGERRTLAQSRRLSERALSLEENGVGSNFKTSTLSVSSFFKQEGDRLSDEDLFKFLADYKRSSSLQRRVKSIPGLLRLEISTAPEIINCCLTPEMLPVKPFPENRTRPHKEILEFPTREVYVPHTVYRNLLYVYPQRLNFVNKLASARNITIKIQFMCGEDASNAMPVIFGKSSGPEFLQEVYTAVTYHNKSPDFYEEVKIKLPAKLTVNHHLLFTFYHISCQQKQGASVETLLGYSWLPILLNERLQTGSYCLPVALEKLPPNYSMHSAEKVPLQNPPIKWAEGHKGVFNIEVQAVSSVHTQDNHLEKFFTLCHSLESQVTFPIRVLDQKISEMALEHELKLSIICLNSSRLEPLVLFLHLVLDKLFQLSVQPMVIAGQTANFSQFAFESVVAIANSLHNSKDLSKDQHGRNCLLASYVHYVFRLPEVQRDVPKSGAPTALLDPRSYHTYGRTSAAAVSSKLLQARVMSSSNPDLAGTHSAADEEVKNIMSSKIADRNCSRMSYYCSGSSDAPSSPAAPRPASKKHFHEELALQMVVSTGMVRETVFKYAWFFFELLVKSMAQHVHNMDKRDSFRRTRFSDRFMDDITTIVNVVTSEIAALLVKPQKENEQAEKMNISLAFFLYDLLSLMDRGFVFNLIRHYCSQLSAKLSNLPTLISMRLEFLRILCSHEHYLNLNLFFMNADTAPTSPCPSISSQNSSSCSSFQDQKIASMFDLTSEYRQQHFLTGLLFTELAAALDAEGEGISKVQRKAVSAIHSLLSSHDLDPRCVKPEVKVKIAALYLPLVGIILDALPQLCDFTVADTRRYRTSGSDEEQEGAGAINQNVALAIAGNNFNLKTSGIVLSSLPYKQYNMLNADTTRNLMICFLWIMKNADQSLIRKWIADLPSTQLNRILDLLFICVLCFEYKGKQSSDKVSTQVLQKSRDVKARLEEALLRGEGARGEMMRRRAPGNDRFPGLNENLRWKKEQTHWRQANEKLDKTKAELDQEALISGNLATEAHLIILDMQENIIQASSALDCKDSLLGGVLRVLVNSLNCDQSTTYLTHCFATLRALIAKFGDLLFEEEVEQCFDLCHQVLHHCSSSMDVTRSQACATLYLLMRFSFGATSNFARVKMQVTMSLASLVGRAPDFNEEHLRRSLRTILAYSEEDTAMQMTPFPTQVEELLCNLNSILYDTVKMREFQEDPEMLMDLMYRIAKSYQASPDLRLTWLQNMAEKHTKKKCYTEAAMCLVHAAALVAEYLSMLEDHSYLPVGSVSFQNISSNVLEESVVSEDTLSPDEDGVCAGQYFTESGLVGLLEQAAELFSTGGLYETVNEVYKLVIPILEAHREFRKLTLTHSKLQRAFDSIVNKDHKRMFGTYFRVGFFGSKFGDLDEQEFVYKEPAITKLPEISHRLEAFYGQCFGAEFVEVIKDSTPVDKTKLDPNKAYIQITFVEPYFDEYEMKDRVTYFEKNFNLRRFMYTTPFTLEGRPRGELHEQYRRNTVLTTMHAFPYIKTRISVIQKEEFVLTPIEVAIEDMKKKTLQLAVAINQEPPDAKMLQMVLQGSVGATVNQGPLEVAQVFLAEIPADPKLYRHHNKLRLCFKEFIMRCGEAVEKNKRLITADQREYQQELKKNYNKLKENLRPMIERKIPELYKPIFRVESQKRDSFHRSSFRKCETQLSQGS
inactive: alvocidib 0.019 | Tubastatin A -0.098 | [1] 0.007 | defactinib 0.001 | [2] -0.073 | encorafenib 0.003 | [3] 0.05 | alisertib -0.01 | [4] 0.014 | gefitinib 0.005 | lapatinib -0.032 | pictilisib -0.011 | crizotinib -0.03 | [5] -0.002 | duvelisib 0.003 | gandotinib -0.097 | tozasertib 0.042 | doramapimod 0.029 | bafetinib -0.062 | [6] 0.02

CRABP2 (UniProt P29373)
Sequence of UniProt P29373 (P29373 whole entry, looked up): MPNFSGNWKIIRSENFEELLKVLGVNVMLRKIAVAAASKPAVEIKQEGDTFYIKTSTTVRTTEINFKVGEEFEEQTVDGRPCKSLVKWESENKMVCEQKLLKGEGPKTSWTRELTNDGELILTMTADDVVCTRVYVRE
inactive: alvocidib -0.025 | Tubastatin A -0.116 | [1] -0.04 | defactinib -0.015 | [2] 0.006 | encorafenib -0.209 | [3] 0.082 | alisertib -0.109 | [4] -0.018 | gefitinib 0.01 | lapatinib -0.008 | pictilisib -0.026 | crizotinib -0.025 | [5] 0.041 | duvelisib -0.056 | gandotinib 0.091 | tozasertib 0.241 | doramapimod 0.078 | bafetinib 0.014 | [6] -0.138

COG5 isoform 2 (UniProt Q9UP83)
inactive: alvocidib 0.02 | Tubastatin A -0.051 | [1] 0.04 | defactinib -0.005 | [2] -0.015 | encorafenib -0.025 | [3] -0.037 | alisertib -0.012 | [4] -0.053 | gefitinib 0.027 | lapatinib -0.059 | pictilisib -0.03 | crizotinib -0.025 | [5] 0.027 | duvelisib 0.007 | gandotinib -0.071 | tozasertib 0.013 | doramapimod -0.024 | bafetinib -0.034 | [6] 0.062

CTNND1 isoform 3 (UniProt O60716)
inactive: alvocidib -0.02 | Tubastatin A -0.159 | [1] 0.019 | defactinib 0.045 | [2] -0.04 | encorafenib 0.013 | [3] 0.174 | alisertib 0.026 | [4] 0.006 | gefitinib -0.023 | lapatinib -0.019 | pictilisib -0.047 | crizotinib -0.039 | [5] -0.006 | duvelisib 0.008 | gandotinib -0.001 | tozasertib 0.002 | doramapimod 0.007 | bafetinib -0.025 | [6] 0.04

DOK1 (UniProt Q99704)
inactive: alvocidib -0.02 | Tubastatin A -0.135 | [1] 0.059 | defactinib 0.059 | [2] -0.005 | encorafenib -0.007 | [3] 0.044 | alisertib 0.082 | [4] 0.071 | gefitinib -0.102 | lapatinib 0.01 | pictilisib -0.026 | crizotinib 0.007 | [5] -0.056 | duvelisib -0.002 | gandotinib 0.042 | tozasertib 0.008 | doramapimod 0.044 | bafetinib -0.006 | [6] -0.001

CIP2A (UniProt Q8TCG1)
inactive: alvocidib 0.009 | [1] -0.015 | defactinib 0.003 | [2] -0.074 | encorafenib 0.008 | [3] 0.053 | alisertib -0.004 | [4] -0.014 | gefitinib -0.018 | lapatinib -0.02 | pictilisib -0.045 | crizotinib -0.101 | [5] -0.049 | duvelisib 0.012 | gandotinib -0.218 | tozasertib 0 | doramapimod 0.005 | bafetinib -0.047 | [6] 0.103
active: Tubastatin A -0.294
